Data reported in PubChem BioAssay (NCI).
The panel holds about 79,000 compounds, 15% with a hit somewhere; the sample as a whole holds those more often. A number with no mark means an inactive call. The source made the active and inactive calls. Cut-off read from the data, not from the text of the source: active = growth inhibition above about 70%; inactive = the rest.

Legend:
[1] = NCI Yeast Anticancer Drug Screen. Data for the rad52 strain (AID 147);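 note: 0% = growth of vehicle-treated control cultures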; conditions: S. cerevisiae rad52 mutant growth inhibition, stronger effect = higher value
Outline: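 DNA repair-defective yeast; compound exposure; growth scored against vehicle controls.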

[2] = NCI Yeast Anticancer Drug Screen. Data for the wt1 strain (AID 149);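 note: 0% = growth of vehicle-treated wt1 cultures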; conditions: S. cerevisiae wt1 strain (SPY 50644) growth inhibition, stronger effect = higher value
Outline: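 Yeast wt1 strain exposed to compounds; growth inhibition measured relative to vehicle-treated controls.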

[3] = NCI Yeast Anticancer Drug Screen. Data for the rad50EPP+ strain (AID 151);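 note: 0% = growth of vehicle-treated control cultures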; conditions: S. cerevisiae rad50 mutant strain, stronger effect = higher value
Outline: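 rad50EPP+ yeast treated with test compounds. Readout: growth vs vehicle control.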

[4] = NCI Yeast Anticancer Drug Screen. Data for the mgt1 strain (AID 153); conditions: S. cerevisiae mgt1 mutant growth inhibition, stronger effect = higher value
Outline: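 Growth inhibition relative to vehicle controls was scored for the mgt1 yeast strain after compound exposure.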

[5] = NCI Yeast Anticancer Drug Screen. Data for the rad50 strain (AID 155);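 note: 0% = growth of vehicle-only cultures of the same strain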; conditions: S. cerevisiae rad50 strain growth inhibition, stronger effect = higher value
Outline: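 Yeast carrying a defined DNA repair defect were exposed to test compounds, and growth was compared with vehicle-treated controls to give percent inhibition.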

[6] = NCI Yeast Anticancer Drug Screen. Data for the mec2-1 strain (AID 157); conditions: S. cerevisiae mec2-1 strain, stronger effect = higher value
Outline: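 Growth inhibition is read against vehicle-treated controls after compound exposure of the mec2-1 yeast strain, which is defective in DNA damage repair or cell cycle control.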

[7] = NCI Yeast Anticancer Drug Screen. Data for the rad14 strain (AID 159);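 note: 0% = growth of vehicle-treated control cultures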; conditions: S. cerevisiae rad14 strain growth inhibition, stronger effect = higher value
Outline: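 Yeast cells carrying a defined DNA-repair defect were exposed to compounds, and growth inhibition was calculated relative to vehicle-treated control cultures.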

[8] = NCI Yeast Anticancer Drug Screen. Data for the sgs1 mgt1 strain (AID 161);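 note: 0% = growth of cultures given vehicle only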; conditions: S. cerevisiae sgs1 mgt1 strain, stronger effect = higher value
Outline: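 Growth of a repair-deficient yeast mutant was monitored after compound treatment and expressed as inhibition relative to vehicle-treated cultures.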

[9] = NCI Yeast Anticancer Drug Screen. Data for the CLN2oe strain (AID 163);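 note: 0% = growth of vehicle-only control cultures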; conditions: S. cerevisiae CLN2oe strain, stronger effect = higher value
Outline: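 Compound-treated yeast; growth vs vehicle ctrl = % inhibition. Genetically altered strain (cell-cycle control).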

[10] = NCI Yeast Anticancer Drug Screen. Data for the cln2 rad14 strain (AID 165);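 note: 0% = growth equal to vehicle treated cultures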; conditions: S. cerevisiae cln2 rad14 strain, stronger effect = higher value
Outline: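 Growth inhibition, relative to vehicle-treated controls, is the read-out. The test organism is a yeast strain with defined genetic alterations, cln2 rad14.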

[11] = NCI Yeast Anticancer Drug Screen. Data for the bub3 strain (AID 167); conditions: S. cerevisiae bub3 mutant strain, stronger effect = higher value
Outline: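 Compounds were applied to a genetically altered yeast strain carrying a cell-cycle control defect. Growth inhibition was scored against vehicle-treated controls.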

[12] = NCI Yeast Anticancer Drug Screen. Data for the wt2 strain (AID 169);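 note: 0% = growth of vehicle-treated yeast cultures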; conditions: S. cerevisiae wt2 strain growth inhibition, stronger effect = higher value
Outline: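 Compound exposure of yeast; growth compared with vehicle controls; inhibition reported.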

[13] = NCI Yeast Anticancer Drug Screen. Data for the mlh1 strain (AID 171);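 note: 0% = growth of vehicle-treated control cultures of the same strain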; conditions: S. cerevisiae mlh1 strain growth inhibition, stronger effect = higher value
Outline: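 Compounds are applied to a genetically altered yeast strain, and its growth is compared with that of vehicle-treated cultures to give percent inhibition.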

[14] = NCI Yeast Anticancer Drug Screen. Data for the sgs1 strain (AID 173);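 note: 0% = growth of vehicle-only control cultures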; conditions: S. cerevisiae sgs1 mutant, stronger effect = higher value
Outline: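 Compounds applied to genetically altered yeast; growth compared with vehicle-treated cultures to give % inhibition.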

[15] = NCI Yeast Anticancer Drug Screen. Data for the mlh1 rad18 strain (AID 175); conditions: S. cerevisiae mlh1 rad18 strain growth inhibition, stronger effect = higher value
Outline: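 Cells of a genetically altered yeast strain, deficient in DNA damage repair, were treated with compound. Their growth was then compared with that of vehicle-treated cultures to give inhibition.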

[16] = NCI Yeast Anticancer Drug Screen. Data for the rad18 strain (AID 177); conditions: S. cerevisiae rad18 mutant growth inhibition, stronger effect = higher value
Outline: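 Compounds are applied to a repair-deficient yeast strain, and growth is compared with that of vehicle-treated cultures to give percent inhibition.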

[17] = at 5.0 µM (retest, dose inferred, filed as 0.5)
[18] = at 50.0 µM (retest, dose inferred, filed as 5.0)

SMILES: CC(C)=CC(=O)O[C@@H]1CC(C)(C)CC2C3=CCC4[C@]56CC[C@](O)(OC5)C(C)(C)C6CC[C@@]4(C)C3(C)CC[C@]21C(=O)O (stereo partly specified)
- growth inhibition ([1]; at 1.2 µM): 2%
- growth inhibition ([1]; at 3.7 µM): 37%
- growth inhibition ([1]; at 11.0 µM): 80% (active)
- growth inhibition ([1]; at 33.0 µM): 93% (active)
- growth inhibition ([1]; at 100.0 µM): 92% (active)
- growth inhibition ([2]; at 1.2 µM): -23%
- growth inhibition ([2]; at 3.7 µM): 44%
- growth inhibition ([2]; at 11.0 µM): 85% (active)
- growth inhibition ([2]; at 33.0 µM): 93% (active)
- growth inhibition ([2]; at 100.0 µM): 92% (active)
- growth inhibition ([3]; at 1.2 µM): -9%
- growth inhibition ([3]; at 3.7 µM): -1%
- growth inhibition ([3]; at 11.0 µM): 7%
- growth inhibition ([3]; at 33.0 µM): 14%
- growth inhibition ([3]; at 100.0 µM): 6%
- growth inhibition ([4]; at 1.2 µM): -15%
- growth inhibition ([4]; at 3.7 µM): 11%
- growth inhibition ([4]; at 11.0 µM): 57%
- growth inhibition ([4]; at 33.0 µM): 89% (active)
- growth inhibition ([4]; at 100.0 µM): 91% (active)
- growth inhibition ([5]; at 1.2 µM): 1%
- growth inhibition ([5]; at 3.7 µM): 36%
- growth inhibition [5, 17]: 10%
- growth inhibition ([5]; at 11.0 µM): 75% (active)
- growth inhibition ([5]; at 33.0 µM): 94% (active)
- growth inhibition [5, 18]: 88% (active)
- growth inhibition ([5]; at 50.0 µM): 82.3% (active)
- growth inhibition ([5]; at 100.0 µM): 90% (active)
- growth inhibition ([6]; at 1.2 µM): -8%
- growth inhibition ([6]; at 3.7 µM): 31%
- growth inhibition [6, 17]: 27%
- growth inhibition ([6]; at 11.0 µM): 69%
- growth inhibition ([6]; at 33.0 µM): 88% (active)
- growth inhibition [6, 18]: 87% (active)
- growth inhibition ([6]; at 50.0 µM): 83.2% (active)
- growth inhibition ([6]; at 100.0 µM): 89% (active)
- growth inhibition ([7]; at 1.2 µM): -15%
- growth inhibition ([7]; at 3.7 µM): 2%
- growth inhibition ([7]; at 11.0 µM): 44%
- growth inhibition ([7]; at 33.0 µM): 78% (active)
- growth inhibition ([7]; at 100.0 µM): 84% (active)
- growth inhibition [8, 17]: 11%
- growth inhibition [8, 18]: 89% (active)
- growth inhibition ([8]; at 50.0 µM): 85.2% (active)
- growth inhibition ([9]; at 1.2 µM): -5%
- growth inhibition ([9]; at 3.7 µM): 54%
- growth inhibition ([9]; at 11.0 µM): 85% (active)
- growth inhibition ([9]; at 33.0 µM): 95% (active)
- growth inhibition ([9]; at 100.0 µM): 93% (active)
- growth inhibition [10, 17]: 33%
- growth inhibition [10, 18]: 92% (active)
- growth inhibition ([10]; at 50.0 µM): 79.3% (active)
- growth inhibition ([11]; at 1.2 µM): -18%
- growth inhibition ([11]; at 3.7 µM): 27%
- growth inhibition [11, 17]: 25%
- growth inhibition ([11]; at 11.0 µM): 81% (active)
- growth inhibition ([11]; at 33.0 µM): 92% (active)
- growth inhibition [11, 18]: 91% (active)
- growth inhibition ([11]; at 50.0 µM): 81.3% (active)
- growth inhibition ([11]; at 100.0 µM): 92% (active)
- growth inhibition ([12]; at 1.2 µM): -11%
- growth inhibition ([12]; at 3.7 µM): 18%
- growth inhibition ([12]; at 11.0 µM): 61%
- growth inhibition ([12]; at 33.0 µM): 91% (active)
- growth inhibition ([12]; at 100.0 µM): 94% (active)
- growth inhibition ([13]; at 1.2 µM): -13%
- growth inhibition ([13]; at 3.7 µM): 21%
- growth inhibition ([13]; at 11.0 µM): 58%
- growth inhibition ([13]; at 33.0 µM): 87% (active)
- growth inhibition ([13]; at 100.0 µM): 90% (active)
- growth inhibition ([14]; at 1.2 µM): -3%
- growth inhibition ([14]; at 3.7 µM): 46%
- growth inhibition ([14]; at 11.0 µM): 83% (active)
- growth inhibition ([14]; at 33.0 µM): 95% (active)
- growth inhibition ([14]; at 100.0 µM): 95% (active)
- growth inhibition [15, 17]: -11%
- growth inhibition [15, 18]: 90% (active)
- growth inhibition ([15]; at 50.0 µM): 78% (active)
- growth inhibition ([16]; at 1.2 µM): 9%
- growth inhibition ([16]; at 3.7 µM): 42%
- growth inhibition ([16]; at 11.0 µM): 36%
- growth inhibition ([16]; at 33.0 µM): 95% (active)
- growth inhibition ([16]; at 100.0 µM): 94% (active)

SMILES: COc1cc(C2SCC(=O)N2c2nnc(C(F)(F)F)s2)cc(OC)c1OC (stereo unspecified)
- growth inhibition ([1]; at 1.2 µM): -1%
- growth inhibition ([1]; at 3.7 µM): -3%
- growth inhibition ([1]; at 11.0 µM): -2%
- growth inhibition ([1]; at 33.0 µM): -3%
- growth inhibition ([1]; at 100.0 µM): -5%
- growth inhibition ([2]; at 1.2 µM): -84%
- growth inhibition ([2]; at 3.7 µM): -3%
- growth inhibition ([2]; at 11.0 µM): -3%
- growth inhibition ([2]; at 33.0 µM): -1%
- growth inhibition ([2]; at 100.0 µM): -3%
- growth inhibition ([3]; at 1.2 µM): -4%
- growth inhibition ([3]; at 3.7 µM): -2%
- growth inhibition ([3]; at 11.0 µM): 3%
- growth inhibition ([3]; at 33.0 µM): -2%
- growth inhibition ([3]; at 100.0 µM): 0%
- growth inhibition ([4]; at 1.2 µM): -1%
- growth inhibition ([4]; at 3.7 µM): -2%
- growth inhibition ([4]; at 11.0 µM): -5%
- growth inhibition ([4]; at 33.0 µM): -1%
- growth inhibition ([4]; at 100.0 µM): -4%
- growth inhibition ([5]; at 1.2 µM): -1%
- growth inhibition ([5]; at 3.7 µM): -2%
- growth inhibition [5, 17]: -5%
- growth inhibition ([5]; at 11.0 µM): -2%
- growth inhibition ([5]; at 33.0 µM): 0%
- growth inhibition [5, 18]: -18%
- growth inhibition ([5]; at 50.0 µM): 18.1%
- growth inhibition ([5]; at 100.0 µM): -5%
- growth inhibition ([6]; at 1.2 µM): -4%
- growth inhibition ([6]; at 3.7 µM): 2%
- growth inhibition [6, 17]: 0%
- growth inhibition ([6]; at 11.0 µM): 4%
- growth inhibition ([6]; at 33.0 µM): 1%
- growth inhibition [6, 18]: -4%
- growth inhibition ([6]; at 50.0 µM): 20.9%
- growth inhibition ([6]; at 100.0 µM): -1%
- growth inhibition ([7]; at 1.2 µM): -2%
- growth inhibition ([7]; at 3.7 µM): -2%
- growth inhibition ([7]; at 11.0 µM): -1%
- growth inhibition ([7]; at 33.0 µM): -2%
- growth inhibition ([7]; at 100.0 µM): -4%
- growth inhibition [8, 17]: -4%
- growth inhibition [8, 18]: 2%
- growth inhibition ([8]; at 50.0 µM): 0.1%
- growth inhibition ([9]; at 1.2 µM): -7%
- growth inhibition ([9]; at 3.7 µM): 1%
- growth inhibition ([9]; at 11.0 µM): -2%
- growth inhibition ([9]; at 33.0 µM): 0%
- growth inhibition ([9]; at 100.0 µM): -8%
- growth inhibition [10, 17]: -7%
- growth inhibition [10, 18]: -10%
- growth inhibition ([10]; at 50.0 µM): -12.5%
- growth inhibition ([11]; at 1.2 µM): 6%
- growth inhibition ([11]; at 3.7 µM): 12%
- growth inhibition [11, 17]: 31%
- growth inhibition ([11]; at 11.0 µM): 28%
- growth inhibition ([11]; at 33.0 µM): 41%
- growth inhibition [11, 18]: 50%
- growth inhibition ([11]; at 50.0 µM): 43.1%
- growth inhibition ([11]; at 100.0 µM): 48%
- growth inhibition ([12]; at 1.2 µM): -2%
- growth inhibition ([12]; at 3.7 µM): -4%
- growth inhibition ([12]; at 11.0 µM): -2%
- growth inhibition ([12]; at 33.0 µM): -4%
- growth inhibition ([12]; at 100.0 µM): -4%
- growth inhibition ([13]; at 1.2 µM): -3%
- growth inhibition ([13]; at 3.7 µM): -2%
- growth inhibition ([13]; at 11.0 µM): 0%
- growth inhibition ([13]; at 33.0 µM): -1%
- growth inhibition ([13]; at 100.0 µM): -2%
- growth inhibition ([14]; at 1.2 µM): -3%
- growth inhibition ([14]; at 3.7 µM): -2%
- growth inhibition ([14]; at 11.0 µM): -3%
- growth inhibition ([14]; at 33.0 µM): -1%
- growth inhibition ([14]; at 100.0 µM): -1%
- growth inhibition [15, 17]: -4%
- growth inhibition [15, 18]: -9%
- growth inhibition ([15]; at 50.0 µM): 0.35%
- growth inhibition ([16]; at 1.2 µM): -2%
- growth inhibition ([16]; at 3.7 µM): -2%
- growth inhibition ([16]; at 11.0 µM): -1%
- growth inhibition ([16]; at 33.0 µM): -2%
- growth inhibition ([16]; at 100.0 µM): -2%
